Source: PubChem BioAssay (EPA / NIEHS)
Records with an inconclusive call do not appear. Active and inactive are the calls of the source. Rule for the calls: active = hit-call score of the fitted dose curve at least 0.9, where 1 is the maximum; inconclusive = response in the unintended direction; inactive = score below 0.9. Peptide text beside a SMILES is read from it.

Each compound was assayed against rat Thyrotropin Releasing Hormone Receptor (TRH), Trhr (gene 25570) (UniProt Q01717) (assay: NVS_GPCR_rTRH: NovaScreen (NVS) G Protein-Coupled Receptor Assay for rat Thyrotropin Releasing Hormone Receptor (TRH) (AID 2283329);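 note: hit means lower bound tracer signal versus DMSO baseline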).
Chain of rat Thyrotropin Releasing Hormone Receptor (TRH), Trhr (gene 25570) (Q01717 whole entry, looked up): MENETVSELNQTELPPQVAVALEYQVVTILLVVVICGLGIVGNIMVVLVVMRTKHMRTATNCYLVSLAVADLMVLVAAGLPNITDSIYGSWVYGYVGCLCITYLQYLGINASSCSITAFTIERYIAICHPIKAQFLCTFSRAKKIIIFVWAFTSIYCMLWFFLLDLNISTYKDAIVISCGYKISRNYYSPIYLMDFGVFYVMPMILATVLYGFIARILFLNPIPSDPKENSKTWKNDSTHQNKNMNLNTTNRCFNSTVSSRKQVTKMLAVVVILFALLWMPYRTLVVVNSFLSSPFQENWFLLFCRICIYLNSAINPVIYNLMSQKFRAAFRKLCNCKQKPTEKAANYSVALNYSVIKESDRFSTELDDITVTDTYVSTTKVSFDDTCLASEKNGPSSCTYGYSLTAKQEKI
Protocol: NVS_GPCR_rTRH is a biochemical, single-readout assay that uses extracted gene-proteins from Rat forebrain membranes in a tissue-based cell-free assay. Measurements were taken 4 hours after chemical dosing in a 48-well plate.NVS_GPCR_rTRH is one of one assay component(s) measured or calculated from the NVS_GPCR_rTRH assay. It is designed to make measurements of radioligand binding, a form of binding reporter, as detected with scintillation counting signals by Filter-based radiodetection technology.Data from the assay component NVS_GPCR_rTRH was analyzed into 1 assay endpoint. This assay endpoint, NVS_GPCR_rTRH, was analyzed in the positive analysis fitting direction relative to DMSO as the negative control and baseline of activity. Using a type of binding reporter, loss-of-signal activity can be used to understand changes in the binding as they relate to the gene Trhr. Furthermore, this assay endpoint can be referred to as a primary readout, because the performed assay has only produced 1 assay endpoint. To generalize the intended target to other relatable targets, this assay endpoint is annotated to the gpcr intended target family, where the subfamily is rhodopsin-like receptor.
Binding assays used specific radioligands (tritiated, iodinated) with non-radioactive competitive displacement ligands in agonist or antagonist protocols (as indicated) and various reference compounds and inhibitors to titrate specific binding to receptors and transporters. Most enzyme assays (CYPs, kinases, phosphatases, proteases, HDACs) used recombinant protein and specific substrates (fluorescence mostly, some colorimetric and radioactive) and inhibitors, followed by a biochemical separation of substrate and product. All assays for the biochemical HTS were initially run in duplicate at a single concentration (10 uM for CYP450 assays and 25 uM for all others). […] Each assay was run with positive and negative controls, and concurrent controls on every plate. The follow-up (secondary) screen tested active chemical-pairs in concentration series, as well as a few additional assays not tested in the primary screen, some selected negative inactives, and several cases re-run in the concentration series for confirmatory purposes.

Question: How did the outcome turn out when `CCN1CN(CC)CN(CC)C1` was run?
Answer: inactive

Question: With `COC(=O)[C@H](Cc1ccccc1)NC(=O)[C@@H](N)CC(=O)O` (H-Asp-Phe-OMe) as the compound, how does the outcome read?
Answer: inactive

Question: Which outcome does the source give for `C/C=C/C=C/CCCCCCCO` here?
Answer: inactive

Question: For `O=C(OCc1ccccc1)c1ccc(O)cc1`, which outcome is on record?
Answer: inactive

Question: `CC1=CCC2CC1C2(C)C` (stereo not drawn) was tested. Which outcome did it give?
Answer: inactive

Question: For `CCOC(=O)c1ccccc1C`, which outcome is on record?
Answer: inactive

Question: Which outcome does the source give for `CCCCCCCCCC[N+](C)(CCCCCCCCCC)CCC[Si](OC)(OC)OC` here?
Answer: inactive

Question: Which outcome does the source give for `CC(=O)OC(C)c1ccccc1` (stereo not drawn) here?
Answer: inactive

Question: Which outcome does the source give for `CCCCC(=O)O` here?
Answer: inactive

Question: For `CCCCCCO`, which outcome is on record?
Answer: inactive

Question: How did the outcome turn out when `CC(CCC(=O)O)(c1ccc(O)cc1)c1ccc(O)cc1` was run?
Answer: inactive

Question: With `CCCCC(C=O)CC` (stereo not drawn) as the compound, how does the outcome read?
Answer: inactive

Question: For `CCCCNS(=O)(=O)c1ccccc1`, which outcome is on record?
Answer: inactive

Question: How did the outcome turn out when `CN(C)Cc1cc(CN(C)C)c(O)c(CN(C)C)c1` was run?
Answer: inactive

Question: Which outcome does the source give for `CC(=O)OC1CCCCC1C(C)(C)C` (stereo not drawn) here?
Answer: inactive

Question: Which outcome does the source give for `CCOC(=O)c1ccc(C)cc1` here?
Answer: inactive

Question: How did the outcome turn out when `CC1=NN(c2ccc(S(=O)(=O)O)cc2)C(=O)C1N=Nc1ccccc1` (stereo not drawn) was run?
Answer: inactive

Question: For `CCCCNC(=S)NCCCC`, which outcome is on record?
Answer: inactive

Question: For `Oc1ccc(-c2ccccc2)c(Cl)c1`, which outcome is on record?
Answer: inactive

Question: `CC(C)(C)NC(=O)[C@H]1CC[C@H]2[C@@H]3CC[C@H]4NC(=O)C=C[C@]4(C)[C@H]3CC[C@]12C` was tested. Which outcome did it give?
Answer: inactive

Question: `CCCCC(CC)COS(=O)(=O)O` (stereo not drawn) was tested. Which outcome did it give?
Answer: inactive

Question: With `C=C1C[C@H]2[C@@H]3C=C(C)C4=CC(=O)CC[C@]4(C)[C@H]3CC[C@]2(C)[C@@]1(OC(C)=O)C(C)=O` as the compound, how does the outcome read?
Answer: inactive

Question: How did the outcome turn out when `CCCCCCC=O` was run?
Answer: inactive
